{"source": "PubChem BioAssay (EPA / NIEHS)", "key": {"[1]": {"molecular_target": "rat Neurokinin-3 Receptor (NK3), Tacr3 (gene 24808) (UniProt P16177)", "sequence (P16177 whole entry, looked up)": "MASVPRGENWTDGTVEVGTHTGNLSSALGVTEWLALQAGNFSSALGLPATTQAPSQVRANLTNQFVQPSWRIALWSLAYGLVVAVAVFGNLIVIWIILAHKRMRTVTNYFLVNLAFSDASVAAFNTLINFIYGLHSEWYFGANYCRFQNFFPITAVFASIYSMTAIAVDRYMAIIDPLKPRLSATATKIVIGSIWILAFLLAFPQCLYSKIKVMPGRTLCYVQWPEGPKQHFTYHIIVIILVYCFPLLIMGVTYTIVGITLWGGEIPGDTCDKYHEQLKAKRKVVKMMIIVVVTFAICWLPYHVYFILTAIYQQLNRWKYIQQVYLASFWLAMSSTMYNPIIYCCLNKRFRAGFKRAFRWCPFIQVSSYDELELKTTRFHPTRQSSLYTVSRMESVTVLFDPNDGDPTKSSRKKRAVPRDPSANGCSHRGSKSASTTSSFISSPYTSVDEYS", "experiment": "NVS_GPCR_rNK3: NovaScreen (NVS) G Protein-Coupled Receptor Assay for rat Neurokinin-3 Receptor (NK3) (AID 2283310)", "in_short": "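Filter-based radioligand displacement on rat cortex membrane preparations, read by scintillation 2 h post-dose. Chemicals first tested in duplicate at 25 uM; actives followed up in concentration series with a 50 uM maximum.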"}, "[2]": {"molecular_target": "rat Opioid Receptor, Non-selective Binding, Oprm1 (gene 25601) (UniProt P33535)", "sequence (P33535 whole entry, looked up)": "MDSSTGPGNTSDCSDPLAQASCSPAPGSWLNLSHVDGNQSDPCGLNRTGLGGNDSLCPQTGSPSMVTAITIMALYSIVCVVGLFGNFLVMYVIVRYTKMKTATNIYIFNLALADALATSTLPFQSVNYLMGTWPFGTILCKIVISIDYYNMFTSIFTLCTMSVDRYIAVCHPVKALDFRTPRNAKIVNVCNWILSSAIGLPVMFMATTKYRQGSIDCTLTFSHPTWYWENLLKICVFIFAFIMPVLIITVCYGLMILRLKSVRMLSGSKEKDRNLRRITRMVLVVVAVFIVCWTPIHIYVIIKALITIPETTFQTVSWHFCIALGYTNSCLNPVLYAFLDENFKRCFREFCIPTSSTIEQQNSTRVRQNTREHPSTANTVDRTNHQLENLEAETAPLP", "experiment": "NVS_GPCR_rOpiate_NonSelective: NovaScreen (NVS) G Protein-Coupled Receptor Assay for rat Opioid Receptor, Non-selective Binding (AID 2283318)", "in_short": "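Filter-based radioligand displacement using rat forebrain membrane preparations, measured 1.5 h post-dosing. Single-concentration duplicate screen at 25 uM, follow-up in concentration series; activity taken as signal loss relative to DMSO.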"}, "[3]": {"experiment": "NVS_IC_rCaDHPRCh_L: NovaScreen (NVS) Ion Channel Assay for rat Calcium Channel, Type L, Dihydropyridine Site (CaDHPRCh_L) (AID 2283320)", "in_short": "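Rat cortex membrane preparation; dihydropyridine-site radioligand displacement read 1 h post-dose by filtration and scintillation. Primary single-point screen 25 uM in duplicate, then concentration series to 50 uM maximum; DMSO as negative control.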"}, "[4]": {"molecular_target": "Sodium channel protein type 1 subunit alpha (Rattus norvegicus) (UniProt P04774)", "experiment": "NVS_IC_rNaCh_site2: NovaScreen (NVS) Ion Channel Assay for rat Sodium Channel, Site 2 (NaCh) (AID 2283322);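 also: hit means loss of radioligand binding signal relative to DMSO so AC50 marks displacement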", "in_short": "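Initial duplicate single-point testing at 25 uM, followed by concentration-response runs for actives. Binding of radioligand to rat forebrain membranes quantified after 1 h via filter-based radiodetection.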"}, "[5]": {"molecular_target": "human Peripheral-type Benzodiazepine Receptor (PBR), TSPO (gene 706) (UniProt P30536)", "sequence (P30536 whole entry, looked up)": "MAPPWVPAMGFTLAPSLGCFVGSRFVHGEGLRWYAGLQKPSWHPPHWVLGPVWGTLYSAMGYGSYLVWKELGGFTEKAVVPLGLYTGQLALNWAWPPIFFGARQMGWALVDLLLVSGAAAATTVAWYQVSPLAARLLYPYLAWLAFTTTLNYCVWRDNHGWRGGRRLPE", "experiment": "NVS_MP_hPBR: NovaScreen (NVS) Membrane Protein Assay for human Peripheral-type Benzodiazepine Receptor (PBR) (AID 2283331)", "in_short": "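Cell-free binding to human colonic membrane preparations measured by filter-based scintillation counting after 1 h. Compounds first run at 25 uM in duplicate, then concentration series for actives; signal loss against DMSO baseline.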"}, "[6]": {"molecular_target": "rat Glutamate, AMPA Site (AMPA), Gria1 (gene 50592) (UniProt P19490)", "sequence (P19490 whole entry, looked up)": "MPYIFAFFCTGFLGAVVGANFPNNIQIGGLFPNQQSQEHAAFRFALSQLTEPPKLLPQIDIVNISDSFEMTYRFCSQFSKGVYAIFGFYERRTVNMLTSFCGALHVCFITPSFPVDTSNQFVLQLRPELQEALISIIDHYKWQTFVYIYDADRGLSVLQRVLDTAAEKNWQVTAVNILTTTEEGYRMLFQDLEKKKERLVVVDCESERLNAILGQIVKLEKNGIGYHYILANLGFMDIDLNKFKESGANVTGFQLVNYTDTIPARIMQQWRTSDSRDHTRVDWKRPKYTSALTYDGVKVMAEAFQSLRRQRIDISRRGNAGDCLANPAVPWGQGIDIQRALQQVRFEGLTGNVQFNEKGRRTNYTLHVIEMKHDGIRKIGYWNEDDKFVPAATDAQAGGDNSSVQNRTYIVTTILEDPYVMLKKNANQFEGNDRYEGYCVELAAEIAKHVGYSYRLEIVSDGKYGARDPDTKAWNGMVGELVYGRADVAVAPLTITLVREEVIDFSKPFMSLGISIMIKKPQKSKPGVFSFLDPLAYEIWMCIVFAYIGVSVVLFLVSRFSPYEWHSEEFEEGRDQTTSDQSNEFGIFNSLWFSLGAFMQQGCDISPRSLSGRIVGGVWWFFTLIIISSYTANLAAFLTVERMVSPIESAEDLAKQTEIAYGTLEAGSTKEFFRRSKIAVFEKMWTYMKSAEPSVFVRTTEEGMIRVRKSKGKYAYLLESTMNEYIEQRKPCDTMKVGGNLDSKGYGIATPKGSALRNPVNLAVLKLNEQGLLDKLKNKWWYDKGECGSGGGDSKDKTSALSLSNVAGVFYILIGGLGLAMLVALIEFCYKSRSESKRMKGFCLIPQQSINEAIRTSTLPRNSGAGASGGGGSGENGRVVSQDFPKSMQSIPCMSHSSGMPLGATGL", "experiment": "NVS_LGIC_rAMPA: NovaScreen (NVS) Ligand-Gated Ion Channel Assay for rat Glutamate, AMPA Site (AMPA) (AID 2283324)", "in_short": "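Screening at 25 uM in duplicate preceded concentration series reaching 50 uM for qualifying compounds. Radioligand displacement on rat forebrain membranes, 1 h, filter-based scintillation readout; reduced binding relative to DMSO.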"}, "Adra2b (gene 24174)": {"molecular_target": "Adra2b (gene 24174) (UniProt P19328)", "sequence (P19328 whole entry, looked up)": "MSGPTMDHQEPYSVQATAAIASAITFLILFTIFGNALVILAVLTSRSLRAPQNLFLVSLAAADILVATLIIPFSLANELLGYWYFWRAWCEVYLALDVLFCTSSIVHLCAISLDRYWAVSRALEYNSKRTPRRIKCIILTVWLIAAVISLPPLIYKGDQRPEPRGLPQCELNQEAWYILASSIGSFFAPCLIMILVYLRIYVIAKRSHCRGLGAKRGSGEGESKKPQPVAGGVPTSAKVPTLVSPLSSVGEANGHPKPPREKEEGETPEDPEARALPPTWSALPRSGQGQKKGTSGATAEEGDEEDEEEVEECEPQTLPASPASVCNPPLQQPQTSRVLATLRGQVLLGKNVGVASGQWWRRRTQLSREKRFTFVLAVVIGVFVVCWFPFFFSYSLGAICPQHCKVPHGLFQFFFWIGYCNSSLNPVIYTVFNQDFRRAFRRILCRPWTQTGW", "experiment": "NVS_GPCR_rmAdra2B: NovaScreen (NVS) G Protein-Coupled Receptor Assay for hybird cells Adrenergic, Alpha 2B Receptor (Adra2B) (AID 2283306)", "in_short": "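Compounds screened first at 25 uM in duplicate, with actives followed up in concentration-response; specific radioligand displacement from hybrid neuroglioma/blastoma cell membrane preparations measured by filter scintillation counting after 1 h, normalized to DMSO.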"}, "[7]": {"molecular_target": "rat Neurokinin-1 Receptor (NK1), Tacr1 (gene 24807) (UniProt P14600)", "sequence (P14600 whole entry, looked up)": "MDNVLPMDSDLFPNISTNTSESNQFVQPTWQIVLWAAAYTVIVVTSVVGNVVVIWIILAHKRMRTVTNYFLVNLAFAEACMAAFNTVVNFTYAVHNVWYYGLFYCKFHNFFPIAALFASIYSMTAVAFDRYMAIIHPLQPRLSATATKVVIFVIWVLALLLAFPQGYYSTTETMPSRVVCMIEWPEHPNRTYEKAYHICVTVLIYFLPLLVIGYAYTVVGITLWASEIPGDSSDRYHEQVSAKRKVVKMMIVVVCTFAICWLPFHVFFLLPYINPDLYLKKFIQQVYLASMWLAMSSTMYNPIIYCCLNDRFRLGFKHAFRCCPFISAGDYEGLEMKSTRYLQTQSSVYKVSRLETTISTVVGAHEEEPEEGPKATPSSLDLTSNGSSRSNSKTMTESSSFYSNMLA", "experiment": "NVS_GPCR_rNK1: NovaScreen (NVS) G Protein-Coupled Receptor Assay for rat Neurokinin-1 Receptor (NK1) (AID 2283309)", "in_short": "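Competitive radioligand binding to NK1 in rat submaxillary membranes, 1 h incubation, filtration and scintillation read-out. Compounds first screened at 25 uM in duplicate, then concentration-response for actives; signal loss relative to DMSO.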"}, "[8]": {"molecular_target": "rat Opioid Receptor, Non-selective Sodium (Na+) Binding, Oprm1 (gene 25601) (UniProt P33535)", "sequence (P33535 whole entry, looked up)": "as the sequence (P33535 whole entry, looked up) above", "experiment": "NVS_GPCR_rOpiate_NonSelectiveNa: NovaScreen (NVS) G Protein-Coupled Receptor Assay for rat Opioid Receptor, Non-selective Sodium (Na+) Binding (AID 2283311)", "in_short": "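Filtration radioligand binding on rat forebrain membrane preparations, read 1.5 h after dosing. Single-concentration 25 µM primary screen in duplicate, followed by singleton concentration series to 50 µM max for actives; DMSO baseline.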"}, "[9]": {"molecular_target": "rat Somatostatin Receptor (SST), Sstr1 (gene 25033) (UniProt P28646)", "sequence (P28646 whole entry, looked up)": "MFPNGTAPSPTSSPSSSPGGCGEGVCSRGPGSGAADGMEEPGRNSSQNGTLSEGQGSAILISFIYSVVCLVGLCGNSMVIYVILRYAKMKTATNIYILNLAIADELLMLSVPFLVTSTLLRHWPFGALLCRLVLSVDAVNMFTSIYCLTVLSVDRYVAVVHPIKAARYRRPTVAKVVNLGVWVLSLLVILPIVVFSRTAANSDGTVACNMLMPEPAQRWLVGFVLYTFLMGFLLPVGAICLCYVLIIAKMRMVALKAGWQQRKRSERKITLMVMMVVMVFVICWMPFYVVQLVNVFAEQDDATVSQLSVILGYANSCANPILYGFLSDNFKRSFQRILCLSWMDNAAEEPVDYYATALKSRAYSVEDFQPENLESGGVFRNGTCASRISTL", "experiment": "NVS_GPCR_rSST: NovaScreen (NVS) G Protein-Coupled Receptor Assay for rat Somatostatin Receptor (SST) (AID 2283314)", "in_short": "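Single-concentration duplicate screen (25 uM), then concentration-response up to 50 uM for chemicals passing a threshold such as 30% inhibition. Membranes came from rat forebrain. Binding was measured 1 h post-dose by filter radiodetection and scintillation, relative to DMSO.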"}, "NCBI gene 24521": {"test_system": "NCBI gene 24521", "experiment": "NVS_IC_rKATPCh: NovaScreen (NVS) Ion Channel Assay for rat Potassium Channel, ATP-Sensitive (KATPCh) (AID 2283319)", "in_short": "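Primary duplicate screen at 25 uM, then singleton concentration series to 50 uM maximum, in a rat cortex membrane radioligand displacement assay. Binding measured by filtration and scintillation 2 h post-dose; DMSO baseline.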"}, "[10]": {"molecular_target": "rat Thyrotropin Releasing Hormone Receptor (TRH), Trhr (gene 25570) (UniProt Q01717)", "sequence (Q01717 whole entry, looked up)": "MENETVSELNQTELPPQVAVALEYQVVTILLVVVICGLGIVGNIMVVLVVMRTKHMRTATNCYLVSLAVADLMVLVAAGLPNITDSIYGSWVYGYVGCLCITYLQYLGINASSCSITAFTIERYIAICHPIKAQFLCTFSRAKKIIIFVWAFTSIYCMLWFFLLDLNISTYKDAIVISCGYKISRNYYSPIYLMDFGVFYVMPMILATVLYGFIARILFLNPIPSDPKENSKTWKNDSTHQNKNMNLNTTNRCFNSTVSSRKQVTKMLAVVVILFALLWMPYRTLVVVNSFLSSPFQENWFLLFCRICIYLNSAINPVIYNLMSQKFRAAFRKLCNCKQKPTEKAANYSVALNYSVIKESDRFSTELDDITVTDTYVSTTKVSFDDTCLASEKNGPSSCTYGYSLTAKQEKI", "experiment": "NVS_GPCR_rTRH: NovaScreen (NVS) G Protein-Coupled Receptor Assay for rat Thyrotropin Releasing Hormone Receptor (TRH) (AID 2283329);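 also: hit means lower bound tracer signal versus DMSO baseline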", "in_short": "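Rat forebrain membrane prep, radioligand displacement, filter scintillation readout at 4 h. Single conc 25 uM, duplicate; actives retested as concentration series. DMSO = negative control/baseline.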"}, "[11]": {"molecular_target": "rat Neonicotinoid receptor (NNR), Chrna7 (gene 25302) (UniProt Q05941)", "sequence (Q05941 whole entry, looked up)": "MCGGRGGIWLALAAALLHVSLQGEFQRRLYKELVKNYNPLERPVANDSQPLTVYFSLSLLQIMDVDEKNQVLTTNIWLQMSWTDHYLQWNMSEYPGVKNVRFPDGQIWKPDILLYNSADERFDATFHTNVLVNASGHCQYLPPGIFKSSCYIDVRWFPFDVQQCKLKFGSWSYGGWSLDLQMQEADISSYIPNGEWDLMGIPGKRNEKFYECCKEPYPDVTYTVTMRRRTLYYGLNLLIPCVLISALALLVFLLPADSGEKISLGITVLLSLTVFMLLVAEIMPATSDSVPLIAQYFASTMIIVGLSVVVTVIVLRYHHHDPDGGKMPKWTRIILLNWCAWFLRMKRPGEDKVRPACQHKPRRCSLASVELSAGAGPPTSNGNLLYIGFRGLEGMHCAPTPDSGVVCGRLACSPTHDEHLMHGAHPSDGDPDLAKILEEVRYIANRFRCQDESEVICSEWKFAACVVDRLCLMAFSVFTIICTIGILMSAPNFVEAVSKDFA", "experiment": "NVS_LGIC_rNNR_BungSens: NovaScreen (NVS) Ligand-Gated Ion Channel Assay for rat Neonicotinoid receptor (NNR) (AID 2283315)", "in_short": "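Rat cortical membrane preparation incubated 2.5 h with tritiated or iodinated radioligand and test chemical. Bound radioactivity was filtered and counted by scintillation, and displacement was analysed against DMSO.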"}, "[12]": {"molecular_target": "rat Gamma-Aminobutyric Acid Type A Receptor, Non-Selective (GABAR-NonSelective), Gabra1 (gene 29705) (UniProt P62813)", "sequence (P62813 whole entry, looked up)": "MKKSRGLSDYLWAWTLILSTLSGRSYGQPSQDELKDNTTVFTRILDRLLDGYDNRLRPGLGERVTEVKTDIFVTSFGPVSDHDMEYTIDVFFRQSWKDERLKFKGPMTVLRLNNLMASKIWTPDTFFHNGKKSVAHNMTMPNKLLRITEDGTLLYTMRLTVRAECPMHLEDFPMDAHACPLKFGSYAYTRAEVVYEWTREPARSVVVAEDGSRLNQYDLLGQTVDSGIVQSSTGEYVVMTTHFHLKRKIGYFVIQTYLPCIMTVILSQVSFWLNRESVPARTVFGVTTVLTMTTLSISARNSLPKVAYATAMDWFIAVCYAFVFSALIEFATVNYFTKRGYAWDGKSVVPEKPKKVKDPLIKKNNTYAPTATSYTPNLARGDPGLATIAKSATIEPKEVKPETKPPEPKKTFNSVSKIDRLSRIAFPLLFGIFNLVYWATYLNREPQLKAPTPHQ", "experiment": "NVS_LGIC_rGABAR_NonSelective: NovaScreen (NVS) Ligand-Gated Ion Channel Assay for rat Gamma-Aminobutyric Acid Type A Receptor, Non-Selective (GABAR-NonSelective) (AID 2283326)", "in_short": "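Compounds were first screened in duplicate at 25 uM, with actives run as singleton concentration series (max 50 uM). Binding of a radioligand to rat whole-brain GABA-A preparation was measured by filtration and scintillation counting after 1 h, DMSO baseline.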"}}, "note": "Values joined by “and” are separate entries in the source; they are usually repeats but may differ in a detail not shown here. Equal entries are not always repeated. Inconclusive results are not listed. Active and inactive are the calls of the source. The calls were made as follows: active = hit-call score of the fitted dose curve at least 0.9, where 1 is the maximum; inconclusive = response in the unintended direction; inactive = score below 0.9."}
{"smiles": "Cc1oc(-c2ccccc2)nc1CCOc1ccc(C[C@H](Nc2ccccc2C(=O)c2ccccc2)C(=O)O)cc1", "values": [{"measurement": "outcome", "setting": "[1]", "result": "inactive"}, {"measurement": "outcome", "setting": "[2]", "result": "inactive"}, {"measurement": "AC50", "setting": "[3]", "result": "25 µM (active)"}, {"measurement": "AC50", "setting": "[4]", "result": "25 µM (active)"}, {"measurement": "AC50", "setting": "[5]", "result": "6.36 µM (active)"}]}
{"smiles": "Cc1cc(CCN2CCN(c3nsc4ccccc34)CC2)cc2c1NC(=O)CC2(C)C", "values": [{"measurement": "outcome", "setting": "[6]", "result": "inactive"}]}
{"smiles": "CC(=O)NC1(c2cccc(F)c2)CCN(CC[C@@]2(c3ccc(Cl)c(Cl)c3)CN(c3ccccc3)C(=O)CO2)CC1", "values": [{"measurement": "AC50", "setting": "Adra2b (gene 24174)", "result": "11 µM (active)"}, {"measurement": "AC50", "setting": "[7]", "result": "14.5 µM (active)"}, {"measurement": "AC50", "setting": "[1]", "result": "0.713 µM (active)"}, {"measurement": "AC50", "setting": "[8]", "result": "10.5 µM (active)"}, {"measurement": "AC50", "setting": "[9]", "result": "9.18 µM (active)"}, {"measurement": "AC50", "setting": "[2]", "result": "7.82 µM (active)"}, {"measurement": "AC50", "setting": "NCBI gene 24521", "result": "4.88 µM (active)"}, {"measurement": "AC50", "setting": "[3]", "result": "2.24 µM (active)"}, {"measurement": "AC50", "setting": "[4]", "result": "0.449 µM (active)"}]}
{"smiles": "C#C[C@]1(O)CC[C@H]2[C@@H]3CCC4=CC(=O)CC[C@@H]4[C@H]3CC[C@@]21C", "values": [{"measurement": "outcome", "setting": "[10]", "result": "inactive"}]}
{"smiles": "CC(C)(C)c1ccc(O)c(C(C)(C)C)c1", "values": [{"measurement": "AC50", "setting": "[9]", "result": "10.7 µM (active)"}]}
{"smiles": "CCN(CC)CCNc1ccc(CNC=O)c2sc3ccc(OC)cc3c(=O)c12", "values": [{"measurement": "AC50", "setting": "Adra2b (gene 24174)", "result": "9 µM (active)"}, {"measurement": "outcome", "setting": "[8]", "result": "inactive"}, {"measurement": "AC50", "setting": "[11]", "result": "29.3 µM (active)"}, {"measurement": "outcome", "setting": "[2]", "result": "inactive"}, {"measurement": "AC50", "setting": "[4]", "result": "12.7 µM (active)"}, {"measurement": "outcome", "setting": "[12]", "result": "inactive"}, {"measurement": "AC50", "setting": "[5]", "result": "8.04 µM (active)"}]}
{"smiles": "CC(=O)CC(C)(C)O", "values": [{"measurement": "outcome", "setting": "[2]", "result": "inactive"}, {"measurement": "outcome", "setting": "[10]", "result": "inactive"}]}
{"smiles": "c1ccc2cc3c(ccc4ccccc43)cc2c1", "values": [{"measurement": "AC50", "setting": "[5]", "result": "3.45 µM (active) and 5.17 µM (active) and 12.5 µM (active)"}]}
